Assay results from the supplement of paper PMC10849652.
Of roughly 8,800 targets only a part is listed; those with a hit were picked by preference. About 0.5% of all pairs of compound and target were hits.

Compound: C/C(=N\NC(=O)C1=CC(=CC=C1)S(=O)(=O)N2CCOCC2)/C3=C(C=CC(=C3)Cl)O
Assay: log2 fold change, soluble protein after heating vs DMSO (PISA); higher = thermal stabilisation; K562 lysate, 10 uM; active = over 0.2 and 3.5 SD of the protein, either way, in both replicates (recomputed)
How it was run: (§1)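 Values give the log-two fold change in thermal stability against solvent controls, from duplicates. Crude K562 extract at 1 mg/mL protein, made by dounce homogenisation in PBS pH 7.4 with 1 mM MgCl2, was treated with 10 μM compound for 30 min. After 3 min heating across 48°C-58°C, aliquots were pooled, adjusted to 0.5% NP-40 at 4°C and centrifuged at 21,000xg for 90 min. The supernatant was measured by TMTpro 16plex LC-MS/MS with channel sums equalised.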

UniProt Q5D0E6, sequence (Q5D0E6 whole entry, looked up): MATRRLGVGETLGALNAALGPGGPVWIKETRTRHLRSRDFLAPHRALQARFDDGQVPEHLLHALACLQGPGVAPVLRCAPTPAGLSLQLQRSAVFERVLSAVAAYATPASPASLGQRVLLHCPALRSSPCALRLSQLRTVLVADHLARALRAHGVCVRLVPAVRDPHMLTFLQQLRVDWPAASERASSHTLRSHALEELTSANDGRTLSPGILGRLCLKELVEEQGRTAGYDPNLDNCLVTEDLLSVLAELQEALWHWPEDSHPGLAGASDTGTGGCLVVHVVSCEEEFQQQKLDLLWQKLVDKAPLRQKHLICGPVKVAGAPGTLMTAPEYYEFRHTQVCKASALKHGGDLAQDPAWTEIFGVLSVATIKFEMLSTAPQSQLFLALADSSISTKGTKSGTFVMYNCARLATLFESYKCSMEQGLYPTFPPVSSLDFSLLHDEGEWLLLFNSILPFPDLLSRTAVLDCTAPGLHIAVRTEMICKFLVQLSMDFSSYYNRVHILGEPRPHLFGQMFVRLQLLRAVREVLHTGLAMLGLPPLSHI
UniProt P53355, sequence (P53355 whole entry, looked up): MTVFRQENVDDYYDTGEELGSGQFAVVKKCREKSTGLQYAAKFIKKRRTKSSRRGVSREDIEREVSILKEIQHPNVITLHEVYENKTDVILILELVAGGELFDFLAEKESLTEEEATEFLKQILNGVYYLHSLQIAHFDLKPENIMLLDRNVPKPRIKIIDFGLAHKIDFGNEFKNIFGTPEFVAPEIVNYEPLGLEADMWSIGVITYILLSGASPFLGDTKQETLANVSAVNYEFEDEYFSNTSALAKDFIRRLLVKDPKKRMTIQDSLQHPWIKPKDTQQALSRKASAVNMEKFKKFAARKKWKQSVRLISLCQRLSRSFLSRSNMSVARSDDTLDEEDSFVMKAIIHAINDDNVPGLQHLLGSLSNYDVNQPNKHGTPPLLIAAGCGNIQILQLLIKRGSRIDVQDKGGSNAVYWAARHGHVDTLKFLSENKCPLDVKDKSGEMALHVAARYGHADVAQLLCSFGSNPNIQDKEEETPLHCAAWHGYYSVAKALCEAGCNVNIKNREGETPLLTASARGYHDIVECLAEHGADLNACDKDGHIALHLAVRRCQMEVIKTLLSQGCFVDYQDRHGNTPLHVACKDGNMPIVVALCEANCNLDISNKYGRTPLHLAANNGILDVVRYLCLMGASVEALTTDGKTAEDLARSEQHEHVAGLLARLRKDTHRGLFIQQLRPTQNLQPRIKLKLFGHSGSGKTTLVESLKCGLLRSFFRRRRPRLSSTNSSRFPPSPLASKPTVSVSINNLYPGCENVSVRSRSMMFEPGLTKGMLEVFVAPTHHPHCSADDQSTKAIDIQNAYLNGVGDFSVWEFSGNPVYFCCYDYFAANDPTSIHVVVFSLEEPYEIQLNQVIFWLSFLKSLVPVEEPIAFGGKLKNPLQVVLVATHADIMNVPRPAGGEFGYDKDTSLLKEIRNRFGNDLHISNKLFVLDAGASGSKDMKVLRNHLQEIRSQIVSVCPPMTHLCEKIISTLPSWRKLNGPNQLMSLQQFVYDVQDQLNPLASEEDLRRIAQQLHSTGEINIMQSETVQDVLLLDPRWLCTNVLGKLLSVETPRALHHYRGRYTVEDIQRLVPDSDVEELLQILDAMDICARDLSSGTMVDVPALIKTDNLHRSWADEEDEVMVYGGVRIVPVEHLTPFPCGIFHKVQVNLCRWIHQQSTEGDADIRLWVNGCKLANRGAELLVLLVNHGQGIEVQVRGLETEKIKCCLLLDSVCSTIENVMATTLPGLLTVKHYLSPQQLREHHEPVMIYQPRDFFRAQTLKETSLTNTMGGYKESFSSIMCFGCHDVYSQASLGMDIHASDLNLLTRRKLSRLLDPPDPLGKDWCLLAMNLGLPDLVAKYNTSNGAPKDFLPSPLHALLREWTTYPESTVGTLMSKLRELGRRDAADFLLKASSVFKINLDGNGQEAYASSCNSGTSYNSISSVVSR
UniProt Q9NYP3, sequence (Q9NYP3 whole entry, looked up): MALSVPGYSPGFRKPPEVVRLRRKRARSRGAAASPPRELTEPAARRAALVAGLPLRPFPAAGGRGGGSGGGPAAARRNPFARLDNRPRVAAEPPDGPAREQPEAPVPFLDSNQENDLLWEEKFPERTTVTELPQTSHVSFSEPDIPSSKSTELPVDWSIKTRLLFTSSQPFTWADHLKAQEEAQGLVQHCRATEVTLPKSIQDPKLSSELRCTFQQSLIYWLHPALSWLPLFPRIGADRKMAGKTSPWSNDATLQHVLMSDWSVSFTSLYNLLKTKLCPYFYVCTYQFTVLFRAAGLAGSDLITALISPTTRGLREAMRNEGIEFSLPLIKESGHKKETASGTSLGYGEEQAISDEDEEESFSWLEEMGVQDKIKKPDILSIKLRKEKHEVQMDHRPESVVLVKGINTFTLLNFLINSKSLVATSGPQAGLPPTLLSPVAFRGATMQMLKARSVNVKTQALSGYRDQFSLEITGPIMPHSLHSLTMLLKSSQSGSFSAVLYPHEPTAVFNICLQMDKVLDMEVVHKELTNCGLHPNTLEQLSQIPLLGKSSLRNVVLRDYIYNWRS
UniProt O75122, sequence (O75122 whole entry, looked up): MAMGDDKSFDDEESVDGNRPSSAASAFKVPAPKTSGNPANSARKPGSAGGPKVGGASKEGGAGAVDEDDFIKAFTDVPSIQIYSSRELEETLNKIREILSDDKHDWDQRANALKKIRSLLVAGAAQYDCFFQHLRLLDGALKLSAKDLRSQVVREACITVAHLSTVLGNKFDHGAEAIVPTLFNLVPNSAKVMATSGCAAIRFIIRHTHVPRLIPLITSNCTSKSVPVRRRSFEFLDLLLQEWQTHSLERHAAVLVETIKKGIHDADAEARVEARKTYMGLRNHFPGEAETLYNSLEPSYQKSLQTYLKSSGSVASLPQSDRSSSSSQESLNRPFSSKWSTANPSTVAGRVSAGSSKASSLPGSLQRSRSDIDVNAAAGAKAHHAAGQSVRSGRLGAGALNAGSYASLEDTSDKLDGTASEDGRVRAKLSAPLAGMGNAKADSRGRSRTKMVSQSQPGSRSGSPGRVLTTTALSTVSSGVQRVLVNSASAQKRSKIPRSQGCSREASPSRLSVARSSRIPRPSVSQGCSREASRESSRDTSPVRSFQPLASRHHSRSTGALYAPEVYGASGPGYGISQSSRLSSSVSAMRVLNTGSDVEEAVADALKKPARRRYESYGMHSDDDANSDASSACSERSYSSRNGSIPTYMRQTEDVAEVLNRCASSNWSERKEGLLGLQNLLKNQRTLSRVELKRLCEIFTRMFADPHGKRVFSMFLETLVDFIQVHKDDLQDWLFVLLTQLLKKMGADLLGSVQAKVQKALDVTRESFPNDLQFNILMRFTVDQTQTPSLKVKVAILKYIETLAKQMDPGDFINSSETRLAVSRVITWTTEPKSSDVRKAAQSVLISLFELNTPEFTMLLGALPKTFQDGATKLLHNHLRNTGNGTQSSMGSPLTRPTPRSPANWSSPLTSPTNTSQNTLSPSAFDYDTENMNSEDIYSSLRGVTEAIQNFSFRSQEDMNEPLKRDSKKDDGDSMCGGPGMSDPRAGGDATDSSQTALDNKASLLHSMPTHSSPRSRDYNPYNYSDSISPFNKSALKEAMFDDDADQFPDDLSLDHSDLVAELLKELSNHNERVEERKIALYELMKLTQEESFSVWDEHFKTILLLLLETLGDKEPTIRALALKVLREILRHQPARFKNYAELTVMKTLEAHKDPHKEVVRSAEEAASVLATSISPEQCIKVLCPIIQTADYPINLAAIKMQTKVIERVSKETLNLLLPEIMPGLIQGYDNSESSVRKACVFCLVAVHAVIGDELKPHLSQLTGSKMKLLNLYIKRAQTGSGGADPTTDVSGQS
UniProt P57737, sequence (P57737 whole entry, looked up): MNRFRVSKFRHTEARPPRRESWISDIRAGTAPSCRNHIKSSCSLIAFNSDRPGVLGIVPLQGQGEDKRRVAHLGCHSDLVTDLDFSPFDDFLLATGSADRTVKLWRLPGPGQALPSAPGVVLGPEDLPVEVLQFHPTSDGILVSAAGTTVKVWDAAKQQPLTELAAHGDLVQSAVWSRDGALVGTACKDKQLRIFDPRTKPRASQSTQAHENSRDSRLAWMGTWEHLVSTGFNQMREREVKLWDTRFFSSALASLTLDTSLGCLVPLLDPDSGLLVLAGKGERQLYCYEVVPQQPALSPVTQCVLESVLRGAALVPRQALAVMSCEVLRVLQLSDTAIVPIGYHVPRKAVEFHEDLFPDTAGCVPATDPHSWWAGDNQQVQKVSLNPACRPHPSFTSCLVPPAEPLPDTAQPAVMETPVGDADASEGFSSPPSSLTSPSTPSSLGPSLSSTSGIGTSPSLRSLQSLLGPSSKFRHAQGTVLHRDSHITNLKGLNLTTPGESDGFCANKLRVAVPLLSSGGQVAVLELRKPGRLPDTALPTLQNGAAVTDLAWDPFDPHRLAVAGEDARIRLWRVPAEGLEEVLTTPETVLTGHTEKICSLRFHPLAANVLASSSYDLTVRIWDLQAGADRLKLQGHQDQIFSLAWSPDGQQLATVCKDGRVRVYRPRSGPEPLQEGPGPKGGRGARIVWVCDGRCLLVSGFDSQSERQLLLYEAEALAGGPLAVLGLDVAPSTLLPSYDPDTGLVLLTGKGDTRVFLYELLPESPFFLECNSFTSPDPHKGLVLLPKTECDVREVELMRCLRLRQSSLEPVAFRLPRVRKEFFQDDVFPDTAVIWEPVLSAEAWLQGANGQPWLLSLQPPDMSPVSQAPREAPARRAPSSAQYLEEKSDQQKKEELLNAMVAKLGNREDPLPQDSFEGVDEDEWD
UniProt O95715, sequence (O95715 whole entry, looked up): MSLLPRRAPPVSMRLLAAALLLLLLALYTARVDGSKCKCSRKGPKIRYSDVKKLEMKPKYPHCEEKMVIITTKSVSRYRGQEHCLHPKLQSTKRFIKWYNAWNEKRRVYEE
UniProt O14810, sequence (O14810 whole entry, looked up): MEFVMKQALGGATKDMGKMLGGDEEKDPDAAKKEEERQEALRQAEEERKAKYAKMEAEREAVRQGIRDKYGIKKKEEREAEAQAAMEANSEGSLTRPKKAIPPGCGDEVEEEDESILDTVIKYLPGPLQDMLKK

log2 fold change, inactive:
CHEK2 (UniProt O96017) -0.006
COL12A1 (UniProt Q99715) -0.009
CSNK1D (UniProt P48730) -0.32
DALRD3 (UniProt Q5D0E6) 0.152
CLASP2 (UniProt O75122) -0.114
CORO7 (UniProt P57737) 0.01
CPLX1 (UniProt O14810) -0.059
DAPK1 isoform 3 (UniProt P53355) -0.17
DHX32 (UniProt Q7L7V1) -0.091
CNK3/IPCEF1 isoform 2 (UniProt G9CGD6) -0.008
CLASP1 isoform 4 (UniProt Q7Z460) -0.041
CINP isoform 3 (UniProt Q9BW66) 0.016
CLIP1, A0A3B3ITA2 0.025
CXCL14 (UniProt O95715) 0.119
DESI2 (UniProt Q9BSY9) 0.195

Compound: C1=CC(=CC=C1C2=NC3=C(N2)C=C(C=C3)C(=O)N)OC4=CC=C(C=C4)Cl
Assay: as above
How it was run: as §1

log2 fold change, inactive:
COPS9 (UniProt Q8WXC6) -0.362
COL12A1 (UniProt Q99715) 0.01
CSAD isoform 3 (UniProt Q9Y600) 0.064
DALRD3 (UniProt Q5D0E6) 0.05
CORO7 (UniProt P57737) 0.291
DHRS13 (UniProt Q6UX07) -0.074
COL6A3 (UniProt P12111) 0.14
CRLS1 (UniProt Q9UJA2) -0.085
DAPK1 isoform 3 (UniProt P53355) -0.306
DHX32 (UniProt Q7L7V1) 0.098
CNK3/IPCEF1 isoform 2 (UniProt G9CGD6) 0.038
CLASP1 isoform 4 (UniProt Q7Z460) 0.04
CLIP1 isoform 2 (UniProt P30622) 0.056
CYP4V2 (UniProt Q6ZWL3) 0.014
DNM2 isoform 4 (UniProt P50570) 0.107
DONSON (UniProt Q9NYP3) 0.051
CNOT2 (UniProt F8VRS8) 0.101

Compound: C1=CC2=C(C=CC(=C2)/C=C\3/C(=O)NC(=NCC4=CC=CS4)S3)N=C1
Assay: as above
How it was run: as §1

log2 fold change, inactive:
CHEK2 (UniProt O96017) 0.05
COL12A1 (UniProt Q99715) -0.008
CSNK1D (UniProt P48730) -0.06
DALRD3 (UniProt Q5D0E6) -0.413
CLASP2 (UniProt O75122) 0.12
CORO7 (UniProt P57737) -0.089
CPLX1 (UniProt O14810) 0.062
DAPK1 isoform 3 (UniProt P53355) -0.274
DHX32 (UniProt Q7L7V1) -0.052
CNK3/IPCEF1 isoform 2 (UniProt G9CGD6) -0.082
CLASP1 isoform 4 (UniProt Q7Z460) -0.262
CINP isoform 3 (UniProt Q9BW66) 0.015
CLIP1, A0A3B3ITA2 0.004
CXCL14 (UniProt O95715) -0.094
DESI2 (UniProt Q9BSY9) -0.043

Compound: C1=CC2=NC=CN=C2C=C1/C=C/3\C(=O)NC(=O)S3
Assay: as above
How it was run: as §1

log2 fold change, inactive:
CSDE1 isoform 3 (UniProt O75534) 0.13
CHEK2 (UniProt O96017) 0.053
DLGAP5 isoform 3 (UniProt Q15398) -0.009
CHMP4A (UniProt H0YIN6) 0.06
CSNK1D (UniProt P48730) 0.039
DDR1 isoform 5 (UniProt Q08345) 0.044
CSAD isoform 3 (UniProt Q9Y600) -0.115
CLASP2 (UniProt O75122) -0.225
DHRS13 (UniProt Q6UX07) -0.142
COL6A3 (UniProt P12111) -0.232
CRLS1 (UniProt Q9UJA2) 0.087
CLIP1 isoform 2 (UniProt P30622) -0.082
CINP isoform 3 (UniProt Q9BW66) -0.015
CIC (UniProt I3L1Q4) -0.03
CYP4V2 (UniProt Q6ZWL3) 0.126
CXCL14 (UniProt O95715) -0.09
DONSON (UniProt Q9NYP3) 0.014
CSRP2 (UniProt Q16527) -0.097

Compound: C1=CC=C(C=C1)C2=NC(=C(N2)C3=CC=NC=C3)C4=CC(=C(C=C4)Cl)O
Assay: as above
How it was run: as §1

log2 fold change, inactive:
CSDE1 isoform 3 (UniProt O75534) 0.027
COPS9 (UniProt Q8WXC6) 0.081
CHEK2 (UniProt O96017) 0.018
CHMP4A (UniProt H0YIN6) -0.055
CSNK1D (UniProt P48730) 0.124
DDR1 isoform 5 (UniProt Q08345) 0.04
CSAD isoform 3 (UniProt Q9Y600) 0.044
CLASP2 (UniProt O75122) -0.044
CORO7 (UniProt P57737) -0.023
DHRS13 (UniProt Q6UX07) 0.133
CPLX1 (UniProt O14810) 0.012
COL6A3 (UniProt P12111) -0.108
CRLS1 (UniProt Q9UJA2) 0.056
DAPK1 isoform 3 (UniProt P53355) 0.061
DHX32 (UniProt Q7L7V1) 0.013
CNK3/IPCEF1 isoform 2 (UniProt G9CGD6) -0.051
CLIP1 isoform 2 (UniProt P30622) -0.055
CINP isoform 3 (UniProt Q9BW66) 0.081
CYP4V2 (UniProt Q6ZWL3) 0.099
CLIP1, A0A3B3ITA2 -0.039
DNM2 isoform 4 (UniProt P50570) 0.072
DONSON (UniProt Q9NYP3) 0.06
CSNK1A1 isoform 3 (UniProt P48729) -0.006
